{
  "source": "PubChem BioAssay (Tox21)",
  "note": "Results filed as inconclusive are left out. Entries that show only a call come without a potency. The source made the active and inactive calls. Calls follow the shape of the dose curve; as a rule, active = well fitted inhibition curve with a large enough effect in the signal ratio in the repeat runs (not every such curve was filed as active); inconclusive = weak or mixed curves, or effect the other way; inactive = flat fitted curve, though single readings scatter; the % refers to the signal ratio.",
  "data": [
    {"test": "cAMP Responsive Elements (CRE) small molecule antagonists, cell-based qHTS assay (AID 1963591)", "conditions": "CRE-bla HEK293T, beta-lactamase FRET ratio; series mostly up to 92.4 µM", "source_text": "U.S. Tox21 Program National Center for Advancing Translational Sciences [NCATS] Division of Preclinical Innovation [DPI] U.S. Environmental Protection Agency [EPA] National Institutes of Environmental Health Sciences [NIEHS] National Toxicology Program [NTP] U.S. Food and Drug Administration [FDA] Tox21 Assay Overview: CREB (cyclic-AMP Responsive Element Binding Protein) is a cellular transcription factor. It binds to certain DNA sequences called cAMP Responsive Elements (CRE) and regulates the transcription of the genes. […] This cell line can be used to find agonists/antagonists of the cyclic AMP signaling pathway. The activation of the report gene under culture conditions can be detected by fluorescence intensity. This cell line has been used to screen the Tox21 10K compound library to […].\nTox21 Assay Protocol Summary: CRE-bla Hek 293T cells were suspended in assay medium (DMEM containing 10% dialyzed FBS, 0.1 mM NEAA, 1 mM sodium pyruvate and 25 mM HEPES) and dispensed at 2,000 cells/4 uL /well into 1536-well black wall/clear bottom plates using a Multidrop Combi (ThermoFisher Scientific, Waltham, MA) dispenser. After the assay plates were incubated at 37 C/5% CO2 for 18 hrs, 23 nL of compounds dissolved in DMSO, positive controls or DMSO only was transferred to the assay plate by a pintool workstation (Kalypsys, San Diego, CA), followed by addition of 1 […] uL of 1.25uM NKH477 (0.25 uM as final concentration) in assay medium using a Flying Reagent Dispenser (Aurora Discovery, San Diego, CA). The plates were incubated at 37 C and 5% CO2 for 3 hrs. Then 1 uL of LiveBLAzer B/G FRET substrate (Invitrogen, Carlsbad, CA) was added to each well using Bioraptr Flying Reagent Dispenser (FRD, Aurora Discovery, San Diego, CA). The plates were incubated at room temperature for 2 h.", "values": [
      {"smiles": "[Cl][In]([Cl])[Cl]", "Potency": "inactive"},
      {"smiles": "CCc1cccc(CC)c1NC(=O)C(=O)O", "Potency": "inactive"},
      {"smiles": "CCCCC1CCC(=O)O1", "note": "(stereo not given)", "Potency": "inactive"},
      {"smiles": "CC(=O)OCc1ccccc1", "Potency": "inactive"},
      {"smiles": "C=C(C)[C@@H]1CCC2=CCC[C@@H](C)[C@]2(C)C1", "Potency": "inactive"},
      {"smiles": "CC/C=C\\CCOC(=O)CCCCC", "Potency": "inactive"},
      {"smiles": "Cc1ccc(CO)cc1", "Potency": "inactive"},
      {"smiles": "CCC(=O)OCc1ccc(OC)cc1", "Potency": "inactive"},
      {"smiles": "CC(=O)c1cccc([N+](=O)[O-])c1", "Potency": "inactive"},
      {"smiles": "CC(C)(C)c1ccc(O)c(O)c1", "Potency": "inactive"},
      {"smiles": "CCc1cnc(C(=O)O)c(C(=O)O)c1", "Potency": "inactive"},
      {"smiles": "O=C1NCCN1CCO", "Potency": "inactive"},
      {"smiles": "CC(=N\\O)/C(C)=N/O", "Potency": "inactive"},
      {"smiles": "COCCCOc1cc(C[C@@H](C[C@H](N)[C@@H](O)C[C@H](C(=O)NCC(C)(C)C(N)=O)C(C)C)C(C)C)ccc1OC", "Potency": "inactive"},
      {"smiles": "C=C(C)C(=O)OCCOP(=O)(O)O", "Potency": "inactive"},
      {"smiles": "CC(C)C(=O)C(C)C", "Potency": "inactive"},
      {"smiles": "CC(=O)C1(C)CC2=C(CCCC2(C)C)CC1C", "note": "(stereo not given)", "Potency": "inactive"},
      {"smiles": "Cn1cnc2c1c(=O)[nH]c(=O)n2C", "Potency": "inactive"},
      {"smiles": "CC(C)OC=O", "Potency": "inactive"},
      {"smiles": "O=C1c2ccccc2C(=O)C1c1ccc2cc(S(=O)(=O)O)cc(S(=O)(=O)O)c2n1", "Potency": "inactive"},
      {"smiles": "CCOCCOCCOCCO", "Potency": "inactive"},
      {"smiles": "Cc1nc(-c2ccc3c(c2)CCN(CCC2CCC(NC(=O)/C=C/c4ccc(F)cc4)CC2)CC3)no1", "note": "(stereo not given)", "Potency": "inactive"},
      {"smiles": "O=C(O)CN(CCCN(CC(=O)O)CC(=O)O)CC(=O)O", "activity change, negative = inhibition": "19.1% [at 18.9 µM] (inactive)"},
      {"smiles": "CCC(C(=O)NC(N)=O)c1ccccc1", "note": "(stereo not given)", "Potency": "inactive"},
      {"smiles": "CCC(CC)C(C)CCOC(C)=O", "note": "(stereo not given)", "Potency": "inactive"},
      {"smiles": "CCOC(=O)O[C@]1(C(=O)OCCl)CC[C@H]2[C@@H]3CCC4=CC(=O)C=C[C@]4(C)[C@H]3[C@@H](O)C[C@@]21C", "Potency": "inactive"},
      {"smiles": "CN(C)CCCN(C)CCCN(C)C", "Potency": "inactive"},
      {"smiles": "NS(=O)(=O)c1ccccc1Cl", "Potency": "inactive"},
      {"smiles": "CSc1cnccn1", "Potency": "inactive"},
      {"smiles": "CCC(C)CO", "note": "(stereo not given)", "Potency": "inactive"},
      {"smiles": "Cc1ccc(/C(=C\\CN2CCCC2)c2ccccn2)cc1", "Potency": "inactive"},
      {"smiles": "C=CC(C)(O)CC/C=C(\\C)CC", "note": "(stereo not given)", "Potency": "inactive"},
      {"smiles": "CC(C)COC(=O)c1ccc(N)cc1", "Potency": "inactive"},
      {"smiles": "C=C(C)C(=O)NCCC[N+](C)(C)C", "Potency": "inactive"},
      {"smiles": "CC(CO)c1ccccc1", "note": "(stereo not given)", "Potency": "inactive"},
      {"smiles": "CC(C)(C)c1ccc(CCC=O)cc1", "Potency": "inactive"},
      {"smiles": "NC(=O)N[C@@H](CCC(=O)O)C(=O)O", "Potency": "inactive"},
      {"smiles": "CC(C)(C)S", "Potency": "inactive"},
      {"smiles": "CN(C)N=Nc1ccccc1", "Potency": "inactive"},
      {"smiles": "CCOc1ccc(N)c([N+](=O)[O-])c1", "Potency": "inactive"}
    ]}
  ]
}
